Bioassay records from PubChem BioAssay.
Cdc25B block = inhibitors of human Cdc25B phosphatase; P30305; recombinant Cdc25B, OMFP fluorescence Ex485/Em525; inhibition, %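 (compounds tested at 10 µM final in the well)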; 65,000 compounds, 0.1% hits; AID 368; in the data active means inhibition above about 50%
HePTP inh = blocks human HePTP tyrosine phosphatase | inhibition, % at 20 µM | recombinant HePTP phosphatase activity, OD absorbance | 110,000 compounds, 0.64% hits | P35236 | AID 521; in the data active means inhibition above about 50%
MKP-1 inh = inhibitors of human MKP-1 phosphatase. inhibition, %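 (compounds tested at a single concentration somewhere between 10 and 100 µM)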. P28562. AID 374. recombinant MKP-1, OMFP hydrolysis fluorescence. 65,000 compounds, 0.15% hits;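 active means inhibition above about 50%, limit read from the data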
Target sequence (P28562 whole entry, looked up): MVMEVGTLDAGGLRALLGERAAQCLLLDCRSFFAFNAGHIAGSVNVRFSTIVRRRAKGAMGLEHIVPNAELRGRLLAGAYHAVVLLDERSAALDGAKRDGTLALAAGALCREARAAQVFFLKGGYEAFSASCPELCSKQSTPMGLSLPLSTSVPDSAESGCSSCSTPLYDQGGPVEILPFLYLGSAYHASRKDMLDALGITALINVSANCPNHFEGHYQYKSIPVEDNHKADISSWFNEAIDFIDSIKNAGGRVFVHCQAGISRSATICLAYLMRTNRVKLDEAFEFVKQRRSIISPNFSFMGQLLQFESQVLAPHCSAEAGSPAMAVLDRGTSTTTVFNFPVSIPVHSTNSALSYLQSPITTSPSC
Hits are given with their value; n = inactive; x = not tested or not shown. Most compounds without a hit are left out; they make up all but 0.7% or so of the library.

SMILES | Cdc25B block | HePTP inh | MKP-1 inh
Oc1c(Br)cc(/C=N/Nc2nnc3c(n2)[nH]c2ccccc23)c(Br)c1O | x | 89 | x
CCCOc1c(Cl)cc(/C=C2/SC(=S)NC2=O)cc1OC | x | n | x
CCn1cc(/C=C2\C(=O)NC(=O)N(c3ccccc3)C2=O)c2ccccc21 | x | n | x
O=C(COc1ccc([N+](=O)[O-])cc1)NNC(=O)c1ccccc1Cl | x | n | x
COCCNc1nc(-c2ccc(Cl)cc2)nc2ccccc12 | x | n | x
Cc1cc(N/C=C/C(=O)c2ccc(Cl)s2)no1 | x | 102 | x
CCCN1C(=O)c2ccccc2NC1c1ccc(OC)c(COc2ccccc2F)c1 (configuration not stated) | x | n | x
O=C(c1ccc(F)cc1)N1CCN(c2cccc(Cl)c2)CC1 | x | n | x
CCOC(=O)CSc1nnnn1-c1cc(OC)c(Cl)cc1OC | 51 | n | n
O=C(CC(=O)Nc1cccc(C(F)(F)F)c1)Nc1cccc(C(F)(F)F)c1 | x | 99 | x
Cc1nnc(NC(=O)c2cc(-c3ccc(Cl)cc3)nc3ccccc23)s1 | x | n | x
COc1ccc(NC(=O)COc2ccccc2)c(OC)c1 | n | n | n
COc1cc(/C=N/NC(=O)c2ccncc2)cc(OC)c1O | x | n | x
COc1cccc(-c2nnc(SCC(N)=O)n2-c2ccc(Cl)cc2)c1 | n | n | n
CCC1(C)CC(CC#N)(c2ccccc2OC)CCO1 (configuration not stated) | x | 104 | x
COc1ccc(C(=O)NC2CCSC2=O)cc1[N+](=O)[O-] (configuration not stated) | x | n | x
CN(C)c1cc(N/N=C/c2ccncc2)nc(N(C)C)n1 | x | n | x
C=CCN1C(=O)/C(=C\c2c(OCC)ccc3ccccc23)C(=O)NC1=S | x | n | x
COc1cc(/C=C2/SC(=S)NC2=O)cc(Cl)c1OCc1ccccc1F | x | n | x
Cc1ccc(/C=C2\C=C(c3ccc(Cl)cc3)OC2=O)o1 | x | 82 | x
O=C(c1ccc([N+](=O)[O-])cc1)n1c2c(c3ccccc31)CCCC2 | x | 104 | x
Cc1ccc(-n2nc(C)c3cc(C(=O)O)sc32)cc1 | n | n | n
O=C(O)CN1C(=O)/C(=C2\SC(=S)N(/N=C/c3cc([N+](=O)[O-])ccc3O)C2=O)c2ccccc21 | x | 102 | x
S=c1[nH]nc2c3c4c(sc3n3c(=S)[nH]nc3n12)CCC4 | x | 101 | x
O=C(O)CCCCCN1C(=O)/C(=C/c2c(F)cccc2Cl)SC1=S | x | n | x
SMILES | Cdc25B block | HePTP inh | MKP-1 inh
O=C(Nc1cccc2ccccc12)c1cc(-c2ccco2)nc2ccccc12 | x | 102 | x
CCSCCOC(=O)C1=C(C)NC2=C(C(=O)CCC2)C1c1coc2ccccc2c1=O (configuration not stated) | n | n | 50
C=CCN1C(=O)/C(=C/c2cc(I)cc(I)c2OC)SC1=S | x | n | x
O=C(O)CN1C(=O)/C(=C\c2ccc(Cl)c(Cl)c2)SC1=S | x | n | x
O=C(COc1cccc(Cl)c1)N/N=C/c1c(Br)cc(Br)c(O)c1Br | x | n | x
COc1ccc2[nH]c(=O)c(CN(C(=O)c3ccco3)C3CCCCC3)cc2c1 | x | n | x
Cc1ccc(C)n1/N=C1\NC(=O)CS1 | x | 99 | x
COc1cc(/C=C2/SC(=S)N(CC(=O)O)C2=O)cc(Cl)c1O | x | 98 | x
Cc1ccc2[nH]c3nc(N/N=C/c4cc(Br)c(O)c(Br)c4)nnc3c2c1 | x | n | x
O=C1N=c2ccccc2=C1c1sc(Nc2ccc(O)cc2)nc1O | x | 104 | x
O=C(CN1CCCCC1)n1c2c(c3ccccc31)CCCC2 | x | n | x
Cc1cc(N/C=C/C(=O)c2cccc3ccccc23)no1 | n | n | n
CC(=O)NC1=NC(=O)/C(=C/c2cc(C)n(-c3ccc(NC(C)=O)cc3)c2C)S1 | x | n | x
Cc1ccc(CCNC(=O)CCNS(=O)(=O)c2ccc3c(c2)c(=O)n(C)c(=O)n3C)cc1 | n | n | n
CC(=O)Nc1cc(-c2cccc(C)c2)[nH]n1 | x | n | x
CN(C)CCNc1ncnc2c1cnn2-c1ccccc1 | x | n | x
COC(=O)C1=NN(C(=O)c2cccc(Br)c2)C(O)(c2ccccc2)C1 (configuration not stated) | x | n | x
COc1ccc(N2C(=O)/C(=C/c3ccc(Br)o3)SC2=S)cc1 | x | 51 | x
CC(/C=C/c1ccccc1)=N\N=C1\NC(=O)C(Cc2ccccc2)S1 (configuration not stated) | x | 104 | x
CC(C)(C)c1ccc(S(=O)(=O)Nc2ccccc2[N+](=O)[O-])cc1 | x | n | x
CCCCC1CCC(/C(N)=N/O)CC1 (configuration not stated) | n | n | n
O=C(NCC1CCCO1)C1CN(S(=O)(=O)c2ccccc2)CCN1S(=O)(=O)c1ccccc1 (configuration not stated) | x | n | x
O=C1N=c2ccccc2=C1c1sc(Nc2cccc(O)c2)nc1O | x | n | x
O=C1/C(=C\c2cc3c(cc2[N+](=O)[O-])OCO3)SC(=S)N1c1ccccc1 | x | n | x
Cc1ccc(COc2ccc(C=C3C(=O)NC(=O)NC3=O)cc2Br)cc1 | x | n | x
SMILES | Cdc25B block | HePTP inh | MKP-1 inh
C#CCn1cc(/C=C2\C(=O)NC(=O)N(c3ccc(C)cc3)C2=O)c2ccccc21 | x | 85 | x
CCOC(=O)CSc1nnc(-c2cccc(OC)c2)n1-c1ccccc1 | x | 94 | x
O=C(N/N=C\c1ccccc1O)c1cncc(Br)c1 | x | n | x
Cc1ccccc1N=C1NC(=O)CS1 | n | n | n
COc1ccc(CCNC2CC(=O)N(c3ccc(F)cc3)C2=O)cc1OC (configuration not stated) | x | n | x
COc1ccc(NC(=O)COc2ccc(C(C)(C)c3ccccc3)cc2)c(OC)c1 | x | 102 | x
O=C(NCc1ccco1)c1cc(-c2ccco2)nc2ccccc12 | x | 103 | x
CN(C)c1nc2ccccc2c(N)c1-c1ccccc1 | n | n | n
COc1ccc(-c2cc(=O)oc3cc(OC(C)=O)ccc23)cc1 | x | n | x
O=C/C(=C\Nc1c2ccccc2nc2ccccc12)c1nc2cc(Cl)ccc2o1 | x | n | x
CCCCCC1CCC(C(=O)O)CC1 (configuration not stated) | n | n | 54
COc1ccc(C(=O)Nc2c(-c3ccccc3)nc3ccc(C)cn23)cc1 | x | n | x
CCOC(=O)CC(=O)CSc1nnc2sc3ccccc3n12 | n | n | 78
CC(=O)NC1=NC(=O)/C(=C/c2cc(C)n(-c3cccc(C(=O)O)c3)c2C)S1 | x | 101 | x
CC(CCc1ccccc1)Nc1cc(N2CCN(S(C)(=O)=O)CC2)ccc1[N+](=O)[O-] (configuration not stated) | x | n | x
CCC1(C)CC(CC(=O)O)(c2ccccc2OC)CCO1 (configuration not stated) | n | n | n
CN(C)C(=O)CSc1nnc2sc3ccccc3n12 | n | n | n
O=C(CN(c1ccc(F)cc1)S(=O)(=O)c1ccccc1)Nc1cccc(Br)c1 | x | n | x
COc1cc(-n2nnnc2SCC(=O)N2CCN(c3ccc(F)cc3)CC2)c(OC)cc1Cl | n | n | n
Clc1ccc(-c2nnc(-c3ccc4c(c3)OCO4)o2)c(Cl)c1 | x | n | x
CCOc1ccc(C2=C/C(=C/c3ccc(C)o3)C(=O)O2)cc1 | x | n | x
O=C(NCc1ccco1)c1cc(-c2ccccc2)nc2ccccc12 | x | n | x
CC1CCCCC1NC(=O)CCn1c(=O)oc2ccccc21 (configuration not stated) | n | x | 77
O=C(CC1(C(F)(F)F)NN=C(c2ccccc2)S1)c1ccccc1 (configuration not stated) | x | n | x
CN1C(=O)/C(=C2\SC(=S)N(C(CCC(=O)O)C(=O)O)C2=O)c2ccccc21 (configuration not stated) | n | n | n
